From PubChem BioAssay (NCI)
This is part of a sample that, as a whole, favours compounds with a hit. Of some 83,000 tested, about 20% had one in any assay.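 Single-dose data. Exposure time 48 hours. Values below 10 considered active.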 Calls of active or inactive are those of the source.

What follows are compounds tested on HL-60(TB) leukemia (assay: NCI-60 one-dose screen, 48 h (100 = growth as untreated, 0 = no growth, -100 = all killed)). Conditions: 10 µM unless noted.

Row | Structure (SMILES) | growth
1 | C/C(=C\CCc1ccsc1)CC/C=C(\C)CCCN1CCSCC1 | 67.7% (inactive)
2 | CN(C)CCOc1ccc(-c2nc3sccn3c2-c2ccnc(S(C)(=O)=O)n2)cc1 | 97.1% (inactive)
3 | CC(Br)C(OC(=O)c1ccccc1Cl)c1cc2c(cc1Br)OCO2 (stereo not given) | 103% (inactive)
4 | CCNC(=O)c1[nH]cc(-c2ccc(OC)cc2)c1-c1cc(OC)c(OC)c(OC)c1 | 5.15% (active)
5 | CCCCCCCCCOc1c(OC)cc(C2CC(=O)Nc3c2c(C)nn3-c2nc3ccccc3[nH]2)cc1OC (stereo not given) | 9.26% (active)
6 | [O-][N+](=Nc1cccc(Cl)c1)c1cccc(Cl)c1 | 132% (inactive)
7 | CCCCCN1CCN(C(CC(=O)c2ccccc2)C(=O)c2ccccc2)CC1 (stereo not given) | 60.4% (inactive)
8 | O=c1oc2ccccc2cc1-c1csc(N=Nc2c(O)[nH]c3ccc(Cl)cc23)n1 | 105% (inactive)
9 | O=C1Nc2c(ccc(Cl)c2Cl)/C1=C/c1ccc(O)cc1 | 76.9% (inactive)
10 | Clc1ncn[nH]1 | 103% (inactive)
11 | CC1(O)CCC(Nc2cc(-c3ccc(C(F)(F)F)cc3)c(C#N)c3nc4ccccc4n23)CC1 (stereo not given) | 63% (inactive)
12 | CCC1=C(c2ccc(OC)cc2)C(C)(C)Oc2cc(O)c(CN3CCCC3)cc21 | 85% (inactive)
13 | COc1ccc(Nc2ncc(I)c(NCCCNC(=O)C3CCC3)n2)cc1 | -37.6% (active)
14 | COc1ccc2[nH]c(O)c(N=NC(=O)c3oc4ccccc4c3C)c2c1 | 53.9% (inactive)
15 | O=C1/C(=C/c2ccc(Oc3ccccc3)cc2)N=C(c2ccccc2)N1CCc1cccs1 | 86% (inactive)
